# KDM5B inhibitor = KDM5B demethylase inhibition. Potency, µM (highest dose often 57.7 µM), hits mostly inhibitors. KDM5B demethylase, FDH-coupled NADH fluorescence (FDH is formaldehyde dehydrogenase). hit rate 2.6% among 220,000; active means well fitted inhibition curve with a large enough effect; further: 0% is about no effect; nearly all actives have a fitted effect of over 70% in size
#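 Inhibition is measured as reduced NADH fluorescence generation from FDH coupling to formaldehyde release. Truncated KDM5BΔAP at 200 nM final acts on H3K4me3 peptide (12.5 µM in substrate mix) in pH 7.5 HEPES buffer with Tween-20, 30 min, room temperature.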
# * = called active by the depositor; i = inactive. This excerpt belongs to a sample that is enriched for hits. Potency means the concentration at half of the fitted maximal effect.
SMILES,KDM5B inhibitor
Cc1noc(-c2cccs2)c1C(=O)N(C)Cc1ccccc1,i
O=C(Cc1ccc(F)cc1)N1CCc2nc(-c3ccc(Cl)cc3)nc(-c3ccccc3)c2C1,i
Cc1ccc(C)c(SC(C)C(N)=O)c1 (centres undefined),i
COCc1ccc2c(c1)c(OC(C)(C)C(=O)NCCN1CCOCC1)nn2Cc1cccnc1,i
O=C(O)c1ccnc(-c2ccnc(NCCc3noc(C4CCC4)n3)n2)c1,28.2µM*
COc1cccc(C(=O)N[C@@H]2CN(c3ccccn3)C[C@H]2CN(C)C)c1OC,28.2µM*
Cc1nn(C)cc1-c1nc2cc(S(=O)(=O)NC(C)C)ccc2n1C(C)C,i
COc1cncc(N2CC3(COCC(=O)N(Cc4cccc(OC(F)(F)F)c4)C3)C2)c1,28.2µM*
O=C(NCCN1CCN(C(=O)c2ccc(F)cc2)CC1)c1ccc(F)cc1,i
COc1cccc(C2CC(=O)Nc3n[nH]c(Nc4ccccc4)c32)c1 (centres undefined),i
Cc1nc2c(c(-c3ccc(O)cc3)n1)CN(Cc1ccc(F)cc1)CC2,i
CCC(=O)Nc1ccc2nnc(-c3ccc(C(=O)Nc4ccc5c(c4)OCCO5)cc3)n2c1,i
O=C(CSc1nnc(-c2cccs2)n1-c1ccccc1)Nc1ccc(Cl)cn1,i
O=C(O)C1(Oc2ccc3ncccc3c2)CCN(Cc2ccncc2)CC1,15.8µM*
COc1ccccc1CNC(=O)Cn1c(=O)c2c(ncn2CC(C)C)n(Cc2ccccc2)c1=O,i
O=C(O)C1CCc2nnc(C3CCCN([S+](=O)([O-])c4cccc(C(F)(F)F)c4)C3)n21 (centres undefined),i
Cc1ccc2c(c1)c(C(=O)N[C@H](c1cnn(C)c1)C1CC(O)C1)nn2C (some centres undefined),28.2µM*
COC(=O)c1ccccc1NC(=O)Cn1c(-c2ccccc2)nc(C)cc1=O,i
CC(C)CNc1ccc2c(n1)C(C)(C(=O)NCc1cnccn1)CN(Cc1ccccc1)C2 (centres undefined),i
Cc1cccc(C(C)C)c1NC(=O)c1cc(F)c(F)cc1Cl,i
O=C(NCc1nnnn1-c1ccccc1)C1NCCc2[nH]cnc21 (centres undefined),i
N#Cc1ccc(CS(=O)(=O)Cc2ccccc2C(F)(F)F)cc1,i
Cn1nc(C2CCCNC2)c2c(C(=O)NC3CC3)cc(C3CC3)nc21 (centres undefined),89.1µM*
Cc1cc(C(=O)OCC(=O)Nc2ccccc2C(C)C)c2ccccc2n1,i
Cc1ccc(S(=O)(=O)N2CCN(CCNC(=O)COc3ccccc3)CC2)cc1,i
SMILES,KDM5B inhibitor
Cn1c(=O)c2c(nc(CN(Cc3ccccc3)Cc3ccccc3)n2CCCO)n(C)c1=O,i
Cc1noc([C@@H]2CN(C(=O)c3cc(C)oc3C)C[C@H]2COCC2CC2)n1,i
O=C(CCc1ccccc1)NCc1nnc2c(-c3nc(C4CC4)no3)cccn12,28.2µM*
CCOC(=O)C1=C(C)NC(=O)CC1C(=O)Nc1cc(Cl)cc(Cl)c1 (centres undefined),i
O=C(CN1CCN(c2ccc(C(F)(F)F)cn2)CC1)NC1CC1,i
Cc1ccsc1CNC(=O)c1nccnc1N,i
CC1CCCCN1c1ccc(C(N)=O)cc1NC(=O)c1cccc(-n2cnnc2)c1 (centres undefined),i
Clc1ccccc1Nc1cnc2ccc(N3CCOCC3)nn12,31.6µM*
CC(C)(C)C(=O)NCCC(=O)NCc1cccc(NC(=O)C2CCCC2)c1,i
CNC(=O)CCn1ncc2cc(OCc3ccccc3-c3cccc(C)c3)ccc21,35.5µM*
COCCN1C(=O)c2ccccc2C(C(=O)Nc2ccc(C(=O)OC)cc2)C12CCCC2 (centres undefined),i
COC(=O)c1c(C)[nH]c(C(=O)OCC2CC2(Cl)Cl)c1C (centres undefined),i
N#Cc1cccc(CN2CCC3(CCN(Cc4ccncc4)CC3)C(CO)C2)c1 (centres undefined),i
CC[C@H](C)[C@H](NC(=O)c1ccccc1)C(=O)O,i
CCC(C)Sc1ccc(N)c(C(F)(F)F)c1 (centres undefined),i
O=C(Cn1cccc1-c1nc(-c2ccccc2)no1)NCc1ccc(Cl)cc1,i
Cc1nc(CN2C[C@H](C(=O)NCc3cccc(Cl)c3)C[C@@H]2c2ccc(F)cc2)cs1,i
COc1cc(C(=O)NCc2nc3ccccc3n2C)cc(OC)c1OC,i
C/C(=N/Nc1ccccc1C(F)(F)F)c1cccs1,i
Cc1ccccc1-c1nc2cnccn2c1NCCC(=O)NCc1ccco1,31.6µM*
